Most compounds without a hit are left out; they make up all but 3.5% or so of the library.
FBA Mtb inh: inhibits M. tuberculosis FBA enzyme; P9WQA3; purified M. tuberculosis FBA, fluorescence read-out; inhibition, % at 1 µM; hit rate 2.3% among 360,000;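 note: 0% = vehicle and 100% = reference inhibitor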
Mtb UGM inh: Mtb UDP-galactopyranose mutase inhibition; purified UGM, fluorescence polarization probe displacement; hit rate 0.06% among 320,000; P9WIQ1; inhibition, % at 10 µM; in the data active = inhibition above about 10%, passing the limit was not always enough
Target sequence (P9WIQ1 whole entry, looked up): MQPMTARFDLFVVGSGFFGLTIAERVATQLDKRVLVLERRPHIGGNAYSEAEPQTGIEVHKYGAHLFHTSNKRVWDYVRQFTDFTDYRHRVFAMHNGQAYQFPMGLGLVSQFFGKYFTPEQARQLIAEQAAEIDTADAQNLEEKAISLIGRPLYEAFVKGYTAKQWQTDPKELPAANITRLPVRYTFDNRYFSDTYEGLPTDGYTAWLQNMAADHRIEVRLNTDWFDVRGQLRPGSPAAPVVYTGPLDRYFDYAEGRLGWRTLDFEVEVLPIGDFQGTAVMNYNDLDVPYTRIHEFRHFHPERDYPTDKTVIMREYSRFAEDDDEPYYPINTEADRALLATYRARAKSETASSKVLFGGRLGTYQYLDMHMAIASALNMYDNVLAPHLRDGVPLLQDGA
GDH-TPI counter-1: GDH-TPI coupled enzyme inhibition counter-screen; GDH-TPI coupled enzyme counterscreen, NADH absorbance; inhibition, % at 4.8 µM; hit rate 1.2% among 360,000; AID 588335; in the data active = inhibition above about 30%;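 note: 0% = DMSO wells and 100% = wells lacking the enzyme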
Rv3671c protease: inhibitors of M. tuberculosis serine protease Rv3671c. hit rate 0.048% among 320,000. P9WHR9. AID 2606. inhibition, % at 5.96 µM; in the data active = inhibition above about 38%;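 note: extracellular domain of Rv3671c used as enzyme; 0% = enzyme with DMSO and 100% = no enzyme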
Mtb FBA inh conf: Mtb FBA inhibition, confirmed; shares compounds with FBA Mtb inh; hit rate 78% among 5,600; inhibition, % at 1 µM; AID 651616; purified M. tuberculosis FBA, fluorescence read-out;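 note: 0% = vehicle wells and 100% = reference inhibitor wells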
GDH-TPI counter-2: GDH-TPI inhibition counter-screen for FBA inhibitors | shares compounds with FBA Mtb inh | GDH-TPI coupled enzyme counterscreen, fluorescence | inhibition, % at 1 µM | hit rate 81% among 5,600 | AID 652141; in the data active = inhibition above about 10%
* hit, by the source's call. Cut-off read from the data, not from the text of the source, unless noted: active = inhibition above about 27%; inactive = the rest.

How did N#Cc1nc(-c2ccco2)oc1N1CCc2ccccc2C1 do in these assays?
FBA Mtb inh: 46*; Mtb UGM inh: 1; GDH-TPI counter-1: 23; Rv3671c protease: 3; Mtb FBA inh conf: 52*; GDH-TPI counter-2: 39*

What do the screens show for `CN1c2ccccc2C(O)=C(C(=O)Nc2ccccc2)S1(=O)=O`?
FBA Mtb inh: 7; Mtb UGM inh: 3; GDH-TPI counter-1: 9; Rv3671c protease: 7

What do the screens show for `O=C(N/N=C/c1ccncc1)c1sc2ccccc2c1Cl`?
FBA Mtb inh: 0; Mtb UGM inh: 1; GDH-TPI counter-1: 23; Rv3671c protease: -2

What do the screens show for `O=C(Nc1cccc2ccccc12)N1CCN(Cc2ccccc2)CC1`?
FBA Mtb inh: 33*; Mtb UGM inh: 1; GDH-TPI counter-1: -13; Rv3671c protease: -7; Mtb FBA inh conf: 96*; GDH-TPI counter-2: 74*

How did COCCNC(=O)/C(C#N)=C/c1c(N2CCN(c3cccc(Cl)c3)CC2)nc2c(C)cccn2c1=O do in these assays?
FBA Mtb inh: 69*; Mtb UGM inh: -1; GDH-TPI counter-1: -1; Rv3671c protease: -6; Mtb FBA inh conf: 165*; GDH-TPI counter-2: 124*

Results for COc1ccc(NC(=O)CN(C)C(=O)c2cc(-c3ccc(Cl)cc3)nc3ccccc23)cc1 ?
FBA Mtb inh: -2; Mtb UGM inh: 4; GDH-TPI counter-1: 7; Rv3671c protease: -11

Results for COCc1cc(=O)n2[nH]cc(-c3ccsc3)c2n1 ?
FBA Mtb inh: 55*; Mtb UGM inh: -3; GDH-TPI counter-1: 2; Rv3671c protease: -2; Mtb FBA inh conf: 94*; GDH-TPI counter-2: 84*

Results for Cc1cc(=O)oc2c(C)c(OCC(=O)N3CCC(C(=O)O)(c4ccccc4)CC3)ccc12 ?
FBA Mtb inh: 35*; Mtb UGM inh: -1; GDH-TPI counter-1: 13; Rv3671c protease: -3; Mtb FBA inh conf: 8; GDH-TPI counter-2: -3

Results for Cc1c(C(=O)OCC(=O)NCCN2C(=O)CSC2=O)oc2c1ccc1ccccc12 ?
FBA Mtb inh: 63*; Mtb UGM inh: 1; GDH-TPI counter-1: 12; Rv3671c protease: -10; Mtb FBA inh conf: 160*; GDH-TPI counter-2: 134*

How did CCc1ccccc1Cn1c(=O)oc2cccnc21 do in these assays?
FBA Mtb inh: 40*; Mtb UGM inh: -1; GDH-TPI counter-1: -7; Rv3671c protease: 7; Mtb FBA inh conf: 41*; GDH-TPI counter-2: 37*

How did CC1(C(=O)Nc2ccccc2F)CCN1C(=O)Cc1cc(F)ccc1F (stereo unspecified) do in these assays?
FBA Mtb inh: 1; GDH-TPI counter-1: 10

What do the screens show for `CC(=O)COc1ccc2c(-c3cccc([N+](=O)[O-])c3)cc(=O)oc2c1`?
FBA Mtb inh: 36*; Mtb UGM inh: 1; GDH-TPI counter-1: 5; Rv3671c protease: -2; Mtb FBA inh conf: 108*; GDH-TPI counter-2: 74*

How did Cn1c(=O)c2cc(NC(=S)NCc3ccccc3F)ccc2n1C do in these assays?
FBA Mtb inh: 57*; GDH-TPI counter-1: 8; Mtb FBA inh conf: 18; GDH-TPI counter-2: 12*

How did CCOC(=O)c1cc2c(=O)n3ccccc3nc2n(CCCOC)c1=NC(=O)c1cccnc1 do in these assays?
Mtb UGM inh: -5; Rv3671c protease: 5

How did CCC(C)n1c(NC(=O)c2ccccc2)c(C#N)c2nc3ccccc3nc21 (stereo unspecified) do in these assays?
FBA Mtb inh: 18; Mtb UGM inh: 0; GDH-TPI counter-1: 16; Rv3671c protease: -33

What do the screens show for `O=C(OCC(=O)N1CCC(Cc2ccccc2)CC1)c1cc(Br)ccc1O`?
FBA Mtb inh: 2; Mtb UGM inh: 1; GDH-TPI counter-1: -4; Rv3671c protease: -11

Results for CCOC(=O)N1CCC(Nc2nc3ccccc3n3nnnc23)CC1 ?
FBA Mtb inh: 35*; Mtb UGM inh: -1; GDH-TPI counter-1: 16; Rv3671c protease: 6; Mtb FBA inh conf: 47*; GDH-TPI counter-2: 40*

What do the screens show for `COc1ccc2c(C)c(CC(=O)N3CCN(C(=O)C4COc5ccccc5O4)CC3)c(=O)oc2c1C` (stereo unspecified)?
FBA Mtb inh: 78*; Mtb UGM inh: -3; GDH-TPI counter-1: 9; Rv3671c protease: -3; Mtb FBA inh conf: 162*; GDH-TPI counter-2: 131*

How did CCOC(=O)Cc1csc(/N=C/c2c(O)n(-c3ccccc3C(F)(F)F)c(=O)c3ccccc23)n1 do in these assays?
FBA Mtb inh: 105*; Mtb UGM inh: 0; GDH-TPI counter-1: 18; Rv3671c protease: -2; Mtb FBA inh conf: 86*; GDH-TPI counter-2: 58*

Results for OC[C@@H]1[C@@H](c2ccc(F)cc2)C(c2cccc(Cl)c2)=NN1c1ccccc1 ?
FBA Mtb inh: 42*; GDH-TPI counter-1: -1; Mtb FBA inh conf: 41*; GDH-TPI counter-2: 36*

How did CCOC(=O)C1CCCN(C2=C(NS(=O)(=O)c3ccc(Br)cc3)C(=O)c3ccccc3C2=O)C1 (stereo unspecified) do in these assays?
FBA Mtb inh: -2; Mtb UGM inh: 2; GDH-TPI counter-1: 10; Rv3671c protease: -55

What do the screens show for `CN(Cc1ccccc1)C(=O)c1ccc2sc([C@H]3C[C@H](O)[C@@H](CO)O3)nc2c1`?
FBA Mtb inh: -3; GDH-TPI counter-1: 3

How did C[C@H]1CN([C@@H](C)CO)C(=O)c2cc(Br)cnc2O[C@H]1CN(C)C(=O)C1CC1 do in these assays?
FBA Mtb inh: 1; GDH-TPI counter-1: 7

Results for Cc1c(OC(C(=O)O)c2ccccc2)ccc2c3c(c(=O)oc12)CCC3 (stereo unspecified) ?
FBA Mtb inh: 7; GDH-TPI counter-1: 1

How did COc1ccc(NC(=O)N2CCC(n3cnc4ccccc43)CC2)cc1 do in these assays?
FBA Mtb inh: 4; Mtb UGM inh: -4; GDH-TPI counter-1: 3; Rv3671c protease: 0

How did O=c1c2c(nc3cc(-c4ccc(F)cc4)[nH]n13)CCCC2 do in these assays?
FBA Mtb inh: 22; Mtb UGM inh: 0; GDH-TPI counter-1: 0; Rv3671c protease: 1

How did O=C(Nc1ccc(Cl)c(Cl)c1)C1CCCCC1 do in these assays?
FBA Mtb inh: -5; Mtb UGM inh: 2; GDH-TPI counter-1: -9; Rv3671c protease: -2

How did CCN(CC)CCN1C2=C(C(=O)CC(C)(C)C2)C(c2cccc(F)c2)C2=C1CC(C)(C)CC2=O do in these assays?
FBA Mtb inh: 83*; Mtb UGM inh: 0; GDH-TPI counter-1: 14; Rv3671c protease: 2; Mtb FBA inh conf: active; GDH-TPI counter-2: 200*

Results for Cc1ccc(C(=O)Nc2ccc3c(c2)C(=O)NC3=O)cc1 ?
FBA Mtb inh: 16; Mtb UGM inh: 1; GDH-TPI counter-1: 3; Rv3671c protease: -94

What do the screens show for `COc1ccc([C@H]2C[C@@H](n3cc(COC(=O)c4ccccc4)nn3)[C@H](O)CN2Cc2cccs2)cc1`?
FBA Mtb inh: 5; GDH-TPI counter-1: 28

Results for Cc1ccc(NC(=O)CCCCCN2C(=O)[C@@H]3Cc4ccccc4CN3C2=O)cc1 ?
FBA Mtb inh: 53*; Mtb UGM inh: -4; GDH-TPI counter-1: 6; Rv3671c protease: -5; Mtb FBA inh conf: -5; GDH-TPI counter-2: -7
